# Results from ChEMBL document CHEMBL1961873, “Compounds: GSK PKIS; Assays: Nanosyn kinase panel” (2012).
# Tests used:
# [1] = biological target: T1, Inhibitor of nuclear factor kappa-B kinase subunit epsilon (Homo sapiens) (UniProt Q14164); conditions: at 1 µM;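 also: reported values are averaged percent inhibition figures against human IKKε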
# T1 sequence (whole entry): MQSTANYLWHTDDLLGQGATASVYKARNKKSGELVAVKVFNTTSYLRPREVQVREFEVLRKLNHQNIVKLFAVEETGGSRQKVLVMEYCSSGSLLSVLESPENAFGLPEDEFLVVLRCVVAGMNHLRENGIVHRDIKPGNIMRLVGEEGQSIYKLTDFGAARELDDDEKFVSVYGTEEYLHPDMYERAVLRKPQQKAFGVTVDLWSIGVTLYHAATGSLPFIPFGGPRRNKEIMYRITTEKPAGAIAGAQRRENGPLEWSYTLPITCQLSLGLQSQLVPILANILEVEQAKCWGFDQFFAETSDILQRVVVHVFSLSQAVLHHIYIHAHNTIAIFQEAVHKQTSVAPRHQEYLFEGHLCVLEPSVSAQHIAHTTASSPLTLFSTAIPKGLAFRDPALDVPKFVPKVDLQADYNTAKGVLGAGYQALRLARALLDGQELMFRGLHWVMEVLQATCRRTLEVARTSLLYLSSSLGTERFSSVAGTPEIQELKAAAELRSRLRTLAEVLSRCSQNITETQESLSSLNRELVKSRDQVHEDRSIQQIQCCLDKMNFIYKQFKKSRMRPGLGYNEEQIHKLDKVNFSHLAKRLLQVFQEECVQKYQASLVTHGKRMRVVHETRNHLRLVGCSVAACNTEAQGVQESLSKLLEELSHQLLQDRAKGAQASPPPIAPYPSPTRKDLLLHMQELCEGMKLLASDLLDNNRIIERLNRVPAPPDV
# [2] = biological target: T2, Serine/threonine-protein kinase Nek1 (Homo sapiens) (UniProt Q96PY6); conditions: at 0.1 µM
# T2 sequence (whole entry): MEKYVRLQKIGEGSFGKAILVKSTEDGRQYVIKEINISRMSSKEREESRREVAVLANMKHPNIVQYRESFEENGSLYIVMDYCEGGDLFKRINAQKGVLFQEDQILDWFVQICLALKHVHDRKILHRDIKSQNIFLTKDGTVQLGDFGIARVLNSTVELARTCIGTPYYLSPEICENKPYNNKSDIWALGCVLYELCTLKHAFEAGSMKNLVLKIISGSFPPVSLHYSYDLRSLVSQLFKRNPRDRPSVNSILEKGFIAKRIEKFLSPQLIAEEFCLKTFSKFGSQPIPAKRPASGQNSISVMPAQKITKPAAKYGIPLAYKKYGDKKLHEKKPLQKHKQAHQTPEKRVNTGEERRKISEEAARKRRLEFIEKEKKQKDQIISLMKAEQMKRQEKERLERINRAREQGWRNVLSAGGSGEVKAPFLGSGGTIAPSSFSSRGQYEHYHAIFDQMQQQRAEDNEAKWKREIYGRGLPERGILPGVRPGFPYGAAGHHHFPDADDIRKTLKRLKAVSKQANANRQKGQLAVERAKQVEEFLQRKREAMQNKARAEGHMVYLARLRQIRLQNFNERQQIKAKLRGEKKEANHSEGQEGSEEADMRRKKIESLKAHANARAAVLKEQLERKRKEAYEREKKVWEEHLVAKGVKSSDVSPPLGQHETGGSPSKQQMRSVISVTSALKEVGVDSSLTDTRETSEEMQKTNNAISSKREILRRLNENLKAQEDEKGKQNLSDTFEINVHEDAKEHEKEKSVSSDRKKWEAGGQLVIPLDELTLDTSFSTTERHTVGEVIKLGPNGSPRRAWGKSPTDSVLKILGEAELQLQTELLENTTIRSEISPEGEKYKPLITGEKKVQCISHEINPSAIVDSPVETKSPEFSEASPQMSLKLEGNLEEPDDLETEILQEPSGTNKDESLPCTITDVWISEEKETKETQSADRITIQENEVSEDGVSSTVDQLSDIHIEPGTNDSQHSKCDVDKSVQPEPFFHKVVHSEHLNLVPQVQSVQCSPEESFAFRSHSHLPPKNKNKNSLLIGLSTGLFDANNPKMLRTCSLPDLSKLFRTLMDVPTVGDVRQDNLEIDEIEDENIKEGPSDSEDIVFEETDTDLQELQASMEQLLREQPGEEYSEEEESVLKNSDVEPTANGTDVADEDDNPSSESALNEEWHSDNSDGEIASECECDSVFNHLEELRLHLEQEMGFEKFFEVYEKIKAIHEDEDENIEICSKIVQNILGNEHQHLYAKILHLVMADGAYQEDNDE
# [3] = biological target: T2, Serine/threonine-protein kinase Nek1 (Homo sapiens); conditions: at 1 µM
# [4] = biological target: T3, Serine/threonine-protein kinase Nek2 (Homo sapiens) (UniProt P51955); conditions: at 1 µM
# T3 sequence (whole entry): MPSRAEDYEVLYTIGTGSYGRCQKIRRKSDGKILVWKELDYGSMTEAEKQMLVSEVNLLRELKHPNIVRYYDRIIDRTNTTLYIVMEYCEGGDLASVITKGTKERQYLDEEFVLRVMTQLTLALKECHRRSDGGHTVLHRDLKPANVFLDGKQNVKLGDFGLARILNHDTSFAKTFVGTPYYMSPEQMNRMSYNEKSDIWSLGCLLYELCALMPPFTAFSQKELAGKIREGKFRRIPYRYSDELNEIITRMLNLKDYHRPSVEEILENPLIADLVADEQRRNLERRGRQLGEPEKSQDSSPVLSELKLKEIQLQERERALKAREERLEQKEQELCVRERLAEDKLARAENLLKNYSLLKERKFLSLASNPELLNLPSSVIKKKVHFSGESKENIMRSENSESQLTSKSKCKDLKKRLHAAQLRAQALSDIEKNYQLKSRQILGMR
# [5] = biological target: Serine/threonine-protein kinase Nek6 (Homo sapiens) (UniProt Q9HC98); conditions: at 0.1 µM
# Chain of Serine/threonine-protein kinase Nek6 (Homo sapiens) (Q9HC98 whole entry): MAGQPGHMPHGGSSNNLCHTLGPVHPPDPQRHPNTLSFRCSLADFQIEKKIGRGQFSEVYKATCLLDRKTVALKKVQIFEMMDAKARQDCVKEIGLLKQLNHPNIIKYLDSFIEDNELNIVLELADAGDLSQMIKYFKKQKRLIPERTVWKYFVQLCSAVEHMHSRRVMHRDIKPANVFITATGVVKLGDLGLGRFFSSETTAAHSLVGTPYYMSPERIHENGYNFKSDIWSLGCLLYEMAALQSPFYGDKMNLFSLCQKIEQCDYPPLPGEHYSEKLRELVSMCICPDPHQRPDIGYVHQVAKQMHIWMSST
# [6] = biological target: Serine/threonine-protein kinase Nek6 (Homo sapiens) (UniProt Q9HC98); conditions: at 1 µM
# [7] = biological target: Serine/threonine-protein kinase Nek7 (Homo sapiens) (UniProt Q8TDX7); conditions: at 0.1 µM
# Chain of Serine/threonine-protein kinase Nek7 (Homo sapiens) (Q8TDX7 whole entry, looked up): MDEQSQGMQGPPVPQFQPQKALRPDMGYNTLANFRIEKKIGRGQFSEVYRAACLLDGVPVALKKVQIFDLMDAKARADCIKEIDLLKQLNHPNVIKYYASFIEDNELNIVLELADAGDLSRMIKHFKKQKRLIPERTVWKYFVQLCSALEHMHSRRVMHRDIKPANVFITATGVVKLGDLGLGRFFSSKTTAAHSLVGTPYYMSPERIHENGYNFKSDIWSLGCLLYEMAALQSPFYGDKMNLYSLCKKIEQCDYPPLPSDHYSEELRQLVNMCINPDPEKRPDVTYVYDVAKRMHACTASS
# [8] = biological target: Serine/threonine-protein kinase Nek7 (Homo sapiens) (UniProt Q8TDX7); conditions: at 1 µM
# [9] = biological target: T4, Serine/threonine-protein kinase Nek9 (Homo sapiens) (UniProt Q8TD19); conditions: at 0.1 µM;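 also: reported value is the mean percent inhibition of NEK9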
# T4 sequence (whole entry): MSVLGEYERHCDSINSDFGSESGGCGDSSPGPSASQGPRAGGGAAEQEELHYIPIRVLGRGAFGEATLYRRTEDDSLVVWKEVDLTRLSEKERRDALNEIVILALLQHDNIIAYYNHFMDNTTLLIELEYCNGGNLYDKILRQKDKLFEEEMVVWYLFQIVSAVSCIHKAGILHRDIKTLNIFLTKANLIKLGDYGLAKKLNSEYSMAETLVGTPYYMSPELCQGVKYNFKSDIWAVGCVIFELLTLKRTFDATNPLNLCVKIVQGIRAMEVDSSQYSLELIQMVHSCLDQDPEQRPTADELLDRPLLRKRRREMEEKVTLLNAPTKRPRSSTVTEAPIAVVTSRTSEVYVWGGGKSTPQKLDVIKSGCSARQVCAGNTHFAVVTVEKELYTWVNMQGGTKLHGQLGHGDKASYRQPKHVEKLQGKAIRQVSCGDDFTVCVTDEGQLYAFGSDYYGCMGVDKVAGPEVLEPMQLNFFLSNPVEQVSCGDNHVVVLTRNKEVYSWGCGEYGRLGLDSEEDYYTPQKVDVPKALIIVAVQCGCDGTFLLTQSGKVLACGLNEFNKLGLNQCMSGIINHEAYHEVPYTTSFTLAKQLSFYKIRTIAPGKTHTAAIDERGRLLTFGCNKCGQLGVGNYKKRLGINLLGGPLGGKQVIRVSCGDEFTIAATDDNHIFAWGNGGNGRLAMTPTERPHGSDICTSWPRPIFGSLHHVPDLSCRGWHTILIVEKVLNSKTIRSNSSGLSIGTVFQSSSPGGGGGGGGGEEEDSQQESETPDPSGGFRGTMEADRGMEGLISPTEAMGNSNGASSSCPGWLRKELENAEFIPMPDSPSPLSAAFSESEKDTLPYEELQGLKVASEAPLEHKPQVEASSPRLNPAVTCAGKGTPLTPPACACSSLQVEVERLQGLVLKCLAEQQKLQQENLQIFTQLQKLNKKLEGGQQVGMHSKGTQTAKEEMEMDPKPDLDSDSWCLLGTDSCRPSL
# [10] = biological target: T3, Serine/threonine-protein kinase Nek2 (Homo sapiens); conditions: at 0.1 µM
Structure (SMILES),inhibition [1] [%],inhibition [2] [%],inhibition [3] [%],inhibition [4] [%],inhibition [5] [%],inhibition [6] [%],inhibition [7] [%],inhibition [8] [%],inhibition [9] [%],inhibition [10] [%]
COc1cc2c(cc1Nc1nc(Nc3ccsc3C(N)=O)c3cc[nH]c3n1)N(C(=O)CN(C)C)CCC2,9.27,0.09,0.97,6.67,1.52,-0.11,1.7,9.62,1.89,–
COc1cccc(COc2cc(-n3cnc4ccccc43)sc2C(N)=O)c1,-7.06,0.41,4.13,1.43,1.63,-0.37,0.3,0.66,0.4,8.56
COc1cccc(-n2ncc3c(N/N=C/c4ccncc4)ncnc32)c1,9.13,3.6,12.5,5.47,4.03,3.93,2.45,3.46,7.16,5.11
NC(=O)c1sc(-n2cnc3cc(C(F)(F)F)ccc32)cc1OCc1ccccc1Br,3.62,1.03,1.9,3.63,-1.58,-0.03,-3.9,3.69,8.36,2.62
CCn1c(-c2nonc2N)nc2c(C#CC(C)(C)O)ncc(OC[C@@H]3CCCN3)c21,98.7,0.01,0.55,0.91,1.04,0.79,-0.99,-0.58,-1.1,0.12
NS(=O)(=O)c1ccc(-c2ccc3c(NC(=O)C4CC4)n[nH]c3c2)cc1,3.02,1.11,1.6,2.84,1.03,0.35,2.6,1.74,5.05,3.54
NS(=O)(=O)c1ccc(N/C=C2\C(=O)Nc3ccc4ncsc4c32)cc1,41.9,2.04,3.28,8.52,1.42,4.37,1.21,7.53,5.84,6.71
CCn1c(-c2nonc2N)nc2c(C#CCN)ncc(OCCCN)c21,2.04,-2.66,-3.17,-4.57,-0.99,-1.85,-5.43,-9.67,–,-4.61
CCn1c(-c2nonc2N)nc2c(C#CC(C)(C)O)nc(O[C@@H](CN)c3ccccc3)cc21,98.9,1.61,17.2,33.5,0.93,-0.92,1.12,0.58,3.66,5.29
Cc1cc(-c2ccco2)cc(C)c1/C=C/c1cncc(-c2nn[nH]n2)c1,3.83,1.34,1.67,1.44,0.53,-0.1,–,0.89,3.25,1.03
Fc1ccc(-c2ncn(C3CCNCC3)c2-c2ccnc(Oc3ccccc3)n2)cc1,3.7,1.07,1.73,1.85,7.63,2.1,2.34,6.68,2.53,3.29
COc1cc(C=NNc2ncnc3c2cnn3Cc2ccccc2)ccc1O,-4.1,-1.23,-0.61,-5.26,-0.58,-3.89,-6.27,-2.54,3.47,-5.42
Nc1nonc1-c1nc2cnccc2n1C1CCCCC1,16.2,-1.33,0.56,-7.26,0.47,-0.88,0.07,-0.97,-5.44,-2.06
CCn1c(-c2nonc2N)nc2c(C#CC(C)(C)O)ncc(OCC3CCNCC3)c21,99.1,2.19,3.24,3.71,3.46,4.94,3.99,3.34,5.3,3.86
